Active and inactive are the calls of the source. Rule for the calls: active = hit-call score of the fitted dose curve at least 0.9, where 1 is the maximum; inactive = score below 0.9.

Read-out in assay [1]: Interleukin-1 alpha (IL1a), IL1A (gene 3552)
Kind of assay: BSK_KF3CT_IL1a: BioMAP Diversity Plus: KF3CT Assay for Interleukin-1 alpha (IL1a) Biomarker Activity (AID 2283070). Particulars: primary human keratinocytes with fibroblasts; actives raise or lower the signal. The procedure, abridged: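 Readout is IL-1a level by ELISA, compared bidirectionally with DMSO as baseline. Cells: human keratinocytes co-cultured with foreskin fibroblasts, harvested 24 h post-dose.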

Read-out in assay [2]: TIMP metallopeptidase inhibitor 2 (TIMP2), TIMP2 (gene 7077)
Kind of assay: BSK_KF3CT_TIMP2: BioMAP Diversity Plus: KF3CT Assay for TIMP metallopeptidase inhibitor 2 (TIMP2) Biomarker Activity (AID 2283071). The note with it: primary human keratinocytes with fibroblasts; actives raise or lower the signal. The procedure, abridged:
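ELISA readout of TIMP-2 in keratinocyte plus foreskin fibroblast co-cultures (human skin primary cells), 24 h post-dose. Gain or loss of signal fitted relative to DMSO.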

Read-out in assay [3]: Transforming growth factor beta 1 (TGFb1), TGFB1 (gene 7040)
Kind of assay: BSK_KF3CT_TGFb1: BioMAP Diversity Plus: KF3CT Assay for Transforming growth factor beta 1 (TGFb1) Biomarker Activity (AID 2283072). Particulars: primary human keratinocytes with fibroblasts; actives raise or lower the signal. The procedure, abridged:
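Read-out: ELISA for TGF-b1 in keratinocyte/foreskin fibroblast human skin co-culture, 24 h after dosing; bidirectional curve fit vs DMSO baseline; gain or loss of signal scored.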

Read-out in assay [4]: C-C motif chemokine 2 (Homo sapiens) (UniProt P13500)
The assay is described as follows: BSK_KF3CT_MCP1: BioMAP Diversity Plus: KF3CT Assay for Monocyte Chemoattractant Protein 1 (MCP1/CCL2) Biomarker Activity (AID 2283073). Particulars: primary human keratinocytes with fibroblasts; actives raise or lower the signal. Put shortly: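 KF3CT skin co-culture (keratinocytes/foreskin fibroblasts), 24 h post-dose; MCP-1 by ELISA; gain/loss of signal fit bidirectionally vs DMSO baseline.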

Read-out in assay [5]: Matrix Metallopeptidase 9 (MMP9), MMP9 (gene 4318)
Kind of assay: BSK_KF3CT_MMP9: BioMAP Diversity Plus: KF3CT Assay for Matrix Metallopeptidase 9 (MMP9) Biomarker Activity (AID 2283074).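 For AC50: MMP9 protein level quantified by ELISA in the co-culture.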 Particulars: primary human keratinocytes with fibroblasts; actives raise or lower the signal. Put shortly:
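Values come from bidirectional fitting relative to DMSO of MMP-9 levels, which were measured by ELISA. Measurements were taken 24 h after chemical dosing of a keratinocyte and foreskin fibroblast co-culture.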

Read-out in assay [6]: urokinase plasminogen activator (uPA), PLAU (gene 5328)
The assay is described as follows: BSK_KF3CT_uPA: BioMAP Diversity Plus: KF3CT Assay for urokinase plasminogen activator (uPA) Biomarker Activity (AID 2283075). The note with it: primary human keratinocytes with fibroblasts; actives raise or lower the signal. Put shortly: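 Values derive from bidirectional fitting against DMSO controls. Keratinocyte/foreskin fibroblast co-cultures received chemical; 24 h later uPA was detected by ELISA, with SRB total-protein staining in parallel wells for overt cytotoxicity.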

Read-out in assay [7]: CD40, CD40 (gene 958)
Kind of assay: BSK_LPS_CD40: BioMAP Diversity Plus: LPS Assay for CD40 Biomarker Activity (AID 2283076). Particulars: primary human HUVEC with PBMC; actives raise or lower the signal. The procedure, abridged: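 ELISA readout of CD40 in HUVEC/PBMC co-culture (BSK_LPS system), 24 h post-dosing; bidirectional curve fit, DMSO baseline; parallel SRB total-protein staining for cytotoxicity.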

Read-out in assay [8]: E-selectin (Homo sapiens) (UniProt P16581)
Kind of assay: BSK_LPS_Eselectin: BioMAP Diversity Plus: LPS Assay for Eselectin Biomarker Activity (AID 2283077). Particulars: primary human HUVEC with PBMC; actives raise or lower the signal. Put shortly:
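ELISA readout of E-selectin, 24 h post-dose, HUVEC + PBMC co-culture (LPS system). Gain or loss of signal vs DMSO baseline, bidirectional fit.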

Read-out in assay [9]: Interleukin-8 (IL8), CXCL8 (gene 3576)
The assay is described as follows: BSK_LPS_IL8: BioMAP Diversity Plus: LPS Assay for Interleukin-8 (IL8) Biomarker Activity (AID 2283078). Particulars: primary human HUVEC with PBMC; actives raise or lower the signal. Put shortly:
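HUVEC + PBMC co-culture, LPS-activated; test chemicals dosed, IL-8 read by ELISA at 24 h. Bidirectional curve fit vs DMSO baseline (gain or loss of signal).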

Assay [10] is described as follows: BSK_LPS_SRB: Viability Assessment in the BioMAP Diversity Plus: LPS Assay (AID 2283079).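 Note: total protein by sulforhodamine B absorbance as a cytotoxicity measure; measured one day after compound addition; fitted in both directions against DMSO so loss or gain of signal counts.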 The note with it: primary human HUVEC with PBMC. The procedure, abridged:
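HUVEC + PBMC co-culture, LPS-stimulated; compound 24 h. 10% TCA fix, 0.1% SRB stain, A560. Bidirectional fit vs DMSO.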

Read-out in assay [11]: Interleukin-1 alpha (IL1a), IL1A (gene 3552)
Kind of assay: BSK_LPS_IL1a: BioMAP Diversity Plus: LPS Assay for Interleukin-1 alpha (IL1a) Biomarker Activity (AID 2283080). The note with it: primary human HUVEC with PBMC; actives raise or lower the signal. Put shortly: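 HUVEC/PBMC co-culture, LPS system; 24 h after dosing; IL-1a by ELISA; gain or loss of signal fitted bidirectionally vs DMSO baseline.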

Read-out in assay [12]: Monocyte Chemoattractant Protein-1 (MCP1), CCL2 (gene 6347)
The assay is described as follows: BSK_LPS_MCP1: BioMAP Diversity Plus: LPS Assay for Monocyte Chemoattractant Protein-1 (MCP1) Biomarker Activity (AID 2283081). The note with it: primary human HUVEC with PBMC; actives raise or lower the signal. Put shortly:
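ELISA read-out of MCP-1 after 24 h chemical dosing of a human umbilical vein endothelial cell/peripheral blood mononuclear cell co-culture stimulated with LPS. Gain or loss of signal fitted relative to DMSO controls.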

Assay [13] is described as follows: BSK_LPS_PGE2: BioMAP Diversity Plus: LPS Assay for Prostaglandin E2 (PGE2) Biomarker Activity (AID 2283082).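 For AC50: secreted prostaglandin E2 measured by ELISA in LPS-stimulated co-culture.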 The note with it: primary human HUVEC with PBMC; actives raise or lower the signal. The procedure, abridged: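 ELISA read-out of PGE2 from human umbilical vein endothelial cells co-cultured with peripheral blood mononuclear cells under LPS, 24 h post-dose. Gain or loss of signal scored relative to DMSO baseline.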

Read-out in assay [14]: Macrophage colony-stimulating factor (MCSF), CSF1 (gene 1435)
Kind of assay: BSK_LPS_MCSF: BioMAP Diversity Plus: LPS Assay for Macrophage colony-stimulating factor (MCSF) Biomarker Activity (AID 2283083). Particulars: primary human HUVEC with PBMC; actives raise or lower the signal. The procedure, abridged: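 HUVEC + PBMC co-culture (human primary), 24 h post-dose; M-CSF by ELISA; gain/loss of signal fitted bidirectionally vs DMSO baseline.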

Read-out in assay [15]: Tissue Factor, F3 (gene 2152)
Kind of assay: BSK_LPS_TissueFactor: BioMAP Diversity Plus: LPS Assay for Tissue Factor Biomarker Activity (AID 2283084). Particulars: primary human HUVEC with PBMC; actives raise or lower the signal. The procedure, abridged: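 HUVEC/PBMC co-culture, LPS-activated; CD142 ELISA read 24 h post-dose; bidirectional curve fit vs DMSO negative control.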

Read-out in assay [16]: Tumor necrosis factor (Homo sapiens) (UniProt P01375)
Kind of assay: BSK_LPS_TNFa: BioMAP Diversity Plus: LPS Assay for Tumour Necrosis Factor alpha (TNFa) Biomarker Activity (AID 2283085). The note with it: primary human HUVEC with PBMC; actives raise or lower the signal. The procedure, abridged: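 HUVEC/PBMC co-culture, LPS-stimulated; 24 h post-dose; TNFa by ELISA; gain or loss of signal fitted bidirectionally vs DMSO baseline.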

Read-out in assay [17]: Vascular cell adhesion molecule 1 (VCAM1), VCAM1 (gene 7412)
Kind of assay: BSK_LPS_VCAM1: BioMAP Diversity Plus: LPS Assay for Vascular cell adhesion molecule 1 (VCAM1) Biomarker Activity (AID 2283086). Particulars: primary human HUVEC with PBMC; actives raise or lower the signal. The procedure, abridged:
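ELISA read-out of VCAM-1 at 24 h post-dosing in an LPS-driven HUVEC/PBMC primary human co-culture; gain or loss of signal fitted bidirectionally against DMSO baseline. Cytotoxicity tracked in parallel cultures by SRB total-protein staining.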

Read-out in assay [18]: CD38, CD38 (gene 952)
The assay is described as follows: BSK_SAg_CD38: BioMAP Diversity Plus: SAg Assay for CD38 Biomarker Activity (AID 2283087). Particulars: primary human HUVEC with PBMC; actives raise or lower the signal. Put shortly: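 Measures CD38 on a human endothelial/PBMC co-culture driven by SEB and TSST-1, 24 h after compound exposure, using ELISA with fluorescence detection; DMSO defines baseline for bidirectional curve fitting.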

Read-out in assay [19]: CD40, CD40 (gene 958)
The assay is described as follows: BSK_SAg_CD40: BioMAP Diversity Plus: SAg Assay for CD40 Biomarker Activity (AID 2283088). Particulars: primary human HUVEC with PBMC; actives raise or lower the signal. The procedure, abridged: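 HUVEC/PBMC co-culture, 24 h post-dose; CD40 by ELISA, fluorescence intensity; bidirectional fit vs DMSO negative control.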

Read-out in assay [20]: CD69, CD69 (gene 969)
The assay is described as follows: BSK_SAg_CD69: BioMAP Diversity Plus: SAg Assay for CD69 Biomarker Activity (AID 2283089).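 For AC50: cell surface CD69 protein quantified by ELISA with fluorescence detection.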 Particulars: primary human HUVEC with PBMC; actives raise or lower the signal. The procedure, abridged: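 HUVEC co-cultured with PBMC were dosed with chemical, and CD69 was measured by ELISA with fluorescence read-out 24 h later. Bidirectional curve fitting used DMSO as negative control and activity baseline.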

Sequence of E-selectin (Homo sapiens) (P16581 whole entry, looked up): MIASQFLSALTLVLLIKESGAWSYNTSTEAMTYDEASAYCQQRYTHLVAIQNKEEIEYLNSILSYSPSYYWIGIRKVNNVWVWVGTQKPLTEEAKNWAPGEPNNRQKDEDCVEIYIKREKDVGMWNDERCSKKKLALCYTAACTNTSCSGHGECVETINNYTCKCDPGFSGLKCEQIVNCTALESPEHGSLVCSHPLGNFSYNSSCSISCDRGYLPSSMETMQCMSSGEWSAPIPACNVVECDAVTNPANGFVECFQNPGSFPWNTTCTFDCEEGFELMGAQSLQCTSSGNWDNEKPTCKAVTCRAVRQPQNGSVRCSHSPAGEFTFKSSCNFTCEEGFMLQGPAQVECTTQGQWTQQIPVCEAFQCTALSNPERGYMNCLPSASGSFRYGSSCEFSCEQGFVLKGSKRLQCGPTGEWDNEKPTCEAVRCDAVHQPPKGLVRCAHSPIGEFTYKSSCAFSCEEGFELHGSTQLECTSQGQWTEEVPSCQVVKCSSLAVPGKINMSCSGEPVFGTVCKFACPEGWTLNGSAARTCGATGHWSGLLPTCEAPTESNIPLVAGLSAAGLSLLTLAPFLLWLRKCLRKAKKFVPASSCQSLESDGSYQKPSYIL
Sequence of Tumor necrosis factor (Homo sapiens) (P01375 whole entry, looked up): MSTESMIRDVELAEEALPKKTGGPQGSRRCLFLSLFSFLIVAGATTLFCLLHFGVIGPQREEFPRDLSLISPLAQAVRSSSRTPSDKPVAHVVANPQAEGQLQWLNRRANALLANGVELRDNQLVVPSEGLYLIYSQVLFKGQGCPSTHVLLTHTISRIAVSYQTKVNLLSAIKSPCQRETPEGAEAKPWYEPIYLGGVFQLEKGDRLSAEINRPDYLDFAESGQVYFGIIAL

Consider `CCC(=O)Nc1ccc(Cl)c(Cl)c1`, for which the outcome in assay [1], in [2], in assay [3], in assay [4], in assay [5] and in [6] was inactive. Moreover, the outcome in assay [7], in [8], in assay [9], in assay [10], in assay [11] and in assay [12] was inactive. The result in [14], in assay [15], in assay [16], in assay [17], in assay [18] and in [19] was inactive. Moreover, the result in assay [20] was inactive. In assay [13], the AC50 was 8.77 µM (active).
In the case of `CCCCN(CC)c1c([N+](=O)[O-])cc(C(F)(F)F)cc1[N+](=O)[O-]`, the outcome in assay [1], in assay [2], in assay [3], in [4], in [6] and in assay [9] was inactive. The result in assay [10], in assay [11], in assay [12], in assay [13], in [15] and in assay [16] was inactive. For the same compound, the result in [20] was inactive. In addition, the AC50 in assay [5] is 22.1 µM (active); in assay [7], 34.2 µM (active); in [8], 20 µM (active); in [14] it was 18.2 µM (active); in assay [17], 26.5 µM (active); in assay [18], 27.9 µM (active). In addition, the AC50 in assay [19] is 29.1 µM (active).
`Nc1nc(N)nc(NC2CC2)n1`: the outcome in [1], in assay [2], in [3], in assay [4], in [5] and in assay [6] was inactive. The result in assay [7], in assay [8], in [9], in assay [10], in assay [11] and in assay [12] was inactive. For the same compound, the result in assay [13], in assay [14], in [15], in [16], in [17] and in assay [18] was inactive. Also, the result in assay [19] and in assay [20] was inactive.
As to `CCOP(=O)(OCC)Oc1cc(C)nc(C(C)C)n1`, the outcome in [1], in [3], in assay [8], in [9], in [10] and in assay [11] was inactive. In addition, the outcome in assay [12], in [13], in [14], in [15], in assay [16] and in assay [17] was inactive. For the same compound, the result in assay [18], in [19] and in assay [20] was inactive. In addition, the half-maximal activity concentration (AC50) is 29.8 µM (active) in assay [2]; 31.5 µM (active) in assay [4]; 30.3 µM (active) in [5]; 29.3 µM (active) in [6]; 14.4 µM (active) in assay [7].
For the compound `CCOC(=O)CC(SP(=O)(OC)OC)C(=O)OCC` (stereo not drawn), the result in [1], in assay [2], in assay [3], in [4], in [5] and in assay [6] was inactive. The outcome in assay [7], in assay [9], in [10], in [11], in assay [12] and in [14] was inactive. The result in [15], in assay [16], in [17], in assay [18] and in [20] was inactive. Also, the AC50 in assay [8] was 2.5 µM (active); in assay [13] it was 0.323 µM (active).
In the case of `CCOC(=O)COc1cc(-c2nn(C)c(OC(F)F)c2Cl)c(F)cc1Cl`, the outcome in [1], in assay [2], in assay [3], in [4], in assay [5] and in assay [6] was inactive. Besides, the outcome in [7], in [8], in assay [9], in assay [10], in assay [11] and in assay [12] was inactive. Further, the result in assay [13], in [14], in assay [15], in [16], in [17] and in assay [18] was inactive. The AC50 in [20] was 3.97 µM (active).

(Values after PubChem BioAssay (EPA / NIEHS).)
